Experimental findings from PubChem BioAssay (Tox21) are described below.

A number with no mark means an inactive call. Records with an inconclusive call do not appear. Activity calls are given as the source filed them. Unless noted, calls follow the shape of the dose curve; as a rule, active = well fitted curve in the direction sought with a large enough effect in the repeat runs; inconclusive = weak or mixed curves; inactive = no such curve, though single readings can be large; an effect the other way counts as inactive or inconclusive.

Assay [1] addresses Progesterone receptor (Homo sapiens) (UniProt P06401). Briefly: qHTS assay to identify small molecule agonists of the progesterone receptor (PR) signaling pathway (AID 1346784; calls by dose curve; also: nearly all actives have a fitted effect of over 30% in size). The procedure, abridged: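 Compounds were tested for PR agonism in HEK 293T cells bearing a beta-lactamase gene under UAS control. Treatment lasted 16 hr at 37C; signal came from fluorescence of a FRET substrate.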
(In qHTS, concentration-response curves come from the screen itself.)

The target is the same in assay [2]. Briefly: qHTS assay to identify small molecule antagonists of the progesterone receptor (PR) signaling pathway (AID 1346795; active = well fitted inhibition curve with a large enough effect in the signal ratio in the repeat runs, not every such curve was filed as active; the % refers to the signal ratio). The procedure, abridged:
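In HEK293T cells bearing the PR-UAS-bla reporter, compound effects on promegestone-driven (1 nM) beta-lactamase expression are assessed after 16 hr using a fluorescent FRET substrate incubated 2 hr at room temperature.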

A short description of assay [3]: qHTS assay to identify small molecule antagonists of the TGF-beta/Smad signaling pathway - cell viability counter screen (AID 1346824). Also: nearly all actives have a fitted effect of over 50% in size. The procedure, abridged: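 Cytotoxicity counter-screen run in the same wells as the beta-lactamase Smad reporter read: CellTiter-Glo luminescence after 30 min at room temperature. HEK 293T SBE-bla cells had 5 hr compound exposure at 37 C with TGF-beta1 (0.25 ng/mL stock).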

Assay [4] can be described thus: qHTS assay to identify small molecule agonists of the TGF-beta/Smad signaling pathway - cell viability counter screen (AID 1346829). Also: top concentration of the series differs between compounds; nearly all actives have a fitted effect of over 45% in size. The procedure, abridged:
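Luminescence from CellTiter-Glo, read after a 30 min room-temperature incubation, gives cell viability of SBE-bla HEK 293T cells treated 5 hr with compounds at 37 C.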

Assay [5] in a line: qHTS assay to identify small molecule agonists of the TGF-beta/Smad signaling pathway (AID 1346859; active = well fitted activation curve with a large enough effect in the signal ratio in the repeat runs, not every such curve was filed as active; the % refers to the signal ratio; also: series mostly up to about 77 µM). In outline: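 Each well held 4,000 SBE-bla HEK 293T cells incubated overnight before compound addition; 5 hr later the cleavable FRET substrate went on for 2 hr at room temperature, and fluorescence was read at two emissions.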
The target in assay [6] is Thyrotropin-releasing hormone receptor (Homo sapiens) (UniProt P34981). Briefly: qHTS assay to identify small molecule antagonists of the thyrotropin-releasing hormone receptor (TRHR) signaling pathway (AID 1346877; active = well fitted inhibition curve with a large enough effect in the repeat runs, not every such curve was filed as active; also: series mostly up to about 51 µM). The procedure, abridged: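 Antagonist mode: after a 5 min room-temperature compound exposure, cells were stimulated with 1 nM (final) TRH. Dye-loaded TRHR-HEK293 cells were used, and calcium-dependent fluorescence was followed for 3 min, with 15-point titrations run in triplicate.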
Sequence of Thyrotropin-releasing hormone receptor (Homo sapiens) (P34981 whole entry, looked up): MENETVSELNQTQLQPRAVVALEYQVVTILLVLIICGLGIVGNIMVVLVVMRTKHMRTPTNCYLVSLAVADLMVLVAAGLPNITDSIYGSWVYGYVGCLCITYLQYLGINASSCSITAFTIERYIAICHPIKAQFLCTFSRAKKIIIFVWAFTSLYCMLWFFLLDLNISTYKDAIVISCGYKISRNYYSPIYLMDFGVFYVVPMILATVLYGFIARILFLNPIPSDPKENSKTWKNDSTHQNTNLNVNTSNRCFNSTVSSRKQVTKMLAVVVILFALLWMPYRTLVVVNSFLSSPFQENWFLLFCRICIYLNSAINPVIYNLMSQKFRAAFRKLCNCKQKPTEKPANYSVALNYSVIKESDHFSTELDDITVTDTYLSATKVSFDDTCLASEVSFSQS

Assay [7] can be described thus: Human pregnane X receptor (PXR) small molecule agonists, qHTS cell viability counter screen (AID 1346977). Also: nearly all actives have a fitted effect of over 50% in size. In outline: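 Tox21 qHTS format; PXR-Luc HepG2, 2,000/well, charcoal-stripped FBS 5%. Cpd exposure 24hr. Read: CellTiter-Fluor fluorescence, multiplexed with luciferase.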
A short description of assay [8]: Caspase-3/7 induction in HepG2 cells by small molecules, qHTS assay (AID 1346978). Also: nearly all actives have a fitted effect of over 15% in size. The procedure, abridged:
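Caspase-3/7 induction was measured by Caspase-Glo 3/7 luminescence (30 min, room temperature) after a 17 hr compound exposure of wild-type HepG2 cells seeded at 2,000 per well and pre-incubated 5 hr.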

Assay [9] in a line: Caspase-3/7 induction in CHO-K1 cells by small molecules, qHTS assay (AID 1346980). Also: nearly all actives have a fitted effect of over 15% in size. In outline: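 Luminescent Caspase-Glo 3/7 read (30min, room temperature) quantified apoptosis induction. Cells were wild-type CHO-K1, treated with compound for 17hr at 37 C and 5% CO2.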
The nature of assay [10]: Caspase-3/7 induction in HepG2 cells by small molecules, qHTS cell viability counter screen (AID 1346981). Also: series mostly up to about 92 µM; nearly all actives have a fitted effect of over 30% in size. In outline: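 CellTiter-Fluor fluorescence measured viability in the same wells used for Caspase-Glo 3/7. HepG2 (wild type) at 2,000 cells/well were pre-incubated 5 hr, dosed, and given reagent at 16 hr, with 1 hr further at 37C.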
In assay [11] the target is Nuclear receptor subfamily 1 group I member 2 (Homo sapiens) (UniProt O75469). Briefly: Human pregnane X receptor (PXR) small molecule agonists, qHTS assay (AID 1346982). Also: nearly all actives have a fitted effect of over 35% in size. Also: potency is read from the fitted curve at half-maximal effect. The procedure, abridged:
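Agonist mode: luminescence from ONE-Glo after 24 h compound exposure at 37C in HepG2 cells carrying hPXR-responsive CYP3A4 luciferase, plated in charcoal-stripped serum medium 5 h beforehand.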

Assay [12] addresses Cytochrome P450 2D6 (Homo sapiens) (UniProt P10635). Briefly: Cytochrome P450 Family 2 Subfamily D Member 6 (CYP2D6) small molecule antagonists: luciferase reporter qHTS assay (AID 1671196). Also: nearly all actives have a fitted effect of over 50% in size. Also: potency is read from the fitted curve at half-maximal effect. In outline: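 CYP2D6 activity was followed as luminescence from its luciferin product after a 1 h NADPH-driven reaction at room temperature. Enzyme-substrate mix and compound were pre-incubated for 10 min, and the signal was read 20 min after adding detection reagent.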

The target in assay [13] is Cytochrome P450 2C19 (Homo sapiens) (UniProt P33261). Briefly: Cytochrome P450 Family 2 Subfamily C Member 19 (CYP2C19) small molecule antagonists: luciferase reporter qHTS assay (AID 1671197). Also: nearly all actives have a fitted effect of over 65% in size. Also: potency is read from the fitted curve at half-maximal effect. In outline: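 CYP2C19 P450-Glo, 1536-well qHTS. Cpd + enzyme/proluciferin substrate 10 min RT; + NADPH regen, 37C 1 h; stop with luciferin detection reagent, 20 min RT, luminescence (RLU). Pos ctrl ketoconazole.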
Sequence of Cytochrome P450 2C19 (Homo sapiens) (P33261 whole entry, looked up): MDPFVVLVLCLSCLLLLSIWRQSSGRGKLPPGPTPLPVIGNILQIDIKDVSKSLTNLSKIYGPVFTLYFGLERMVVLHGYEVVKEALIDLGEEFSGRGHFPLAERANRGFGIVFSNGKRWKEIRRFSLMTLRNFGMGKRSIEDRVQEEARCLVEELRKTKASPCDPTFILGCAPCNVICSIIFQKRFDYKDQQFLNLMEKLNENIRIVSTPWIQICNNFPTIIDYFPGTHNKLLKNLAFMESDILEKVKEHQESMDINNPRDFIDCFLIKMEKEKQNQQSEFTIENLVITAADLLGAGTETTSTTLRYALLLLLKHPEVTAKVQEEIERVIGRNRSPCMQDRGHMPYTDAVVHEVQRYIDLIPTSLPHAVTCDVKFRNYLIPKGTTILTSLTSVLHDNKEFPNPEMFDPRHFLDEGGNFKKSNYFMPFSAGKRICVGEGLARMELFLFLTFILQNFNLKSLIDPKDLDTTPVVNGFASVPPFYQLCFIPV
On the technique in general: Reporter assays use an easily measured gene product as a stand-in for the process of interest.

A short description of assay [14]: qHTS assay to identify small molecule agonists of the progesterone receptor (PR) signaling pathway - cell viability counter screen (AID 1346799; calls by dose curve; also: nearly all actives have a fitted effect of over 45% in size). In outline:
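Here, 3,000 PR-UAS-bla HEK293T cells per well were treated with compounds for 16 hr after a 6 hr preincubation at 37C and 5% CO2; cell viability is the CellTiter-Glo luminescence signal.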

Assay [15] is described as follows: qHTS assay to identify small molecule antagonists of the progesterone receptor (PR) signaling pathway - cell viability counter screen (AID 1346798). Also: series mostly up to about 92 µM; nearly all actives have a fitted effect of over 50% in size. In outline:
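Following a 4 hr attachment, PR-UAS-bla HEK293T cells in charcoal-stripped FBS medium were exposed to compounds with R5020 for 16 hr; CellTiter-Glo was added and luminescence read after 30 min at room temperature.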

The target of assay [16] is Nuclear receptor subfamily 1 group I member 2 (Rattus norvegicus) (UniProt Q9R1A7). Briefly: Rat pregnane X receptor (rPXR) activation by small molecules, qHTS assay (AID 1346983). Also: nearly all actives have a fitted effect of over 20% in size. Particulars: rPXR luciferase reporter cells, One-Glo luminescence, 24 h; max activation: stronger effect = higher value. The procedure, abridged:
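Luminescent readout (One-Glo luciferase, 30 min room temperature) followed 24 hr compound treatment at 37 C of rPXR cells plated 2,000 per well and preincubated 5hr; qHTS format with compounds delivered in DMSO.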

In assay [17] the target is Nuclear receptor subfamily 1 group I member 2 (Homo sapiens) (UniProt O75469). Briefly: CYP3A4 induction through human pregnane X receptor (PXR) by small molecules, qHTS assay (AID 1346984). Also: nearly all actives have a fitted effect of over 40% in size. The procedure, abridged: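 Read-out is luminescence after One-Glo addition, following a 3 hr, 37C incubation with Luciferin-IPA CYP3A4 substrate (3uM final). Before that, compounds were on DPX-2 cells (HepG2 co-transfected with PXR element plus CYP3A4-promoter luciferase) for 24 hr at 37C.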
Sequence of Nuclear receptor subfamily 1 group I member 2 (Homo sapiens) (O75469 whole entry, looked up): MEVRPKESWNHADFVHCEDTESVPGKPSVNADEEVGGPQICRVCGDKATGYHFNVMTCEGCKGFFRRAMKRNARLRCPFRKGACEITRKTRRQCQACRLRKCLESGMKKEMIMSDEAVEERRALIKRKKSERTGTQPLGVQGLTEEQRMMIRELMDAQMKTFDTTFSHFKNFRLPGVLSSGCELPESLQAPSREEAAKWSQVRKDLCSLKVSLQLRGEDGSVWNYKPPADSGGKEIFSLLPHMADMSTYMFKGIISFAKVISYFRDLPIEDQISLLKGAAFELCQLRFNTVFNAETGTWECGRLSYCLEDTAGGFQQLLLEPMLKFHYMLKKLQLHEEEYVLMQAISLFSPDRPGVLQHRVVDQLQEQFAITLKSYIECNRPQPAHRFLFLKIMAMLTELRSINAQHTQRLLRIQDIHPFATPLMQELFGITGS

The nature of assay [18]: Caspase-3/7 induction in CHO-K1 cells by small molecules, qHTS cell viability counter screen (AID 1346979). Also: nearly all actives have a fitted effect of over 35% in size. The procedure, abridged:
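CellTiter-Fluor viability check, qHTS format: wild-type CHO-K1, 16hr compound treatment, 1hr reagent incubation, fluorescence read.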

Assay [19] concerns the target Thyrotropin-releasing hormone receptor (Homo sapiens) (UniProt P34981). Briefly: qHTS assay to identify small molecule agonists of the thyrotropin-releasing hormone receptor (TRHR) signaling pathway (AID 1346891; calls by dose curve; also: series mostly up to about 58 µM). In outline:
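Screening of agonists relied on calcium signalling in HEK293 cells expressing human TRHR: dye loading 2 h at 37 °C preceded compound addition and a 3-min fluorescence time course.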
% is scaled to controls: 0 for no effect and ±100 for the full control effect.

Sequence of Cytochrome P450 2D6 (Homo sapiens) (P10635 whole entry, looked up): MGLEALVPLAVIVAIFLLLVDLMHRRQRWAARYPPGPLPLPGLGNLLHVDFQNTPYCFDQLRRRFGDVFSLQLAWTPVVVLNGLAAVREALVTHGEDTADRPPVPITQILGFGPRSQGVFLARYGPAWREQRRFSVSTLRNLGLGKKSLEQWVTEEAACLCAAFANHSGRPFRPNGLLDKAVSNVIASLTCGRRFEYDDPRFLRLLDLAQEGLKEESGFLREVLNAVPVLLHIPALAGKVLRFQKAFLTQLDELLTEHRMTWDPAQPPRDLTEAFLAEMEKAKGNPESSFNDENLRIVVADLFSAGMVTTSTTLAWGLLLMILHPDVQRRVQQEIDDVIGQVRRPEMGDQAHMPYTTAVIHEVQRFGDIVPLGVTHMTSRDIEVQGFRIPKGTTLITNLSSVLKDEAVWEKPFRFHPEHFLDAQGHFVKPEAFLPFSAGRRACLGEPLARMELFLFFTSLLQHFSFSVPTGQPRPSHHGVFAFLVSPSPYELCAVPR
Sequence of Progesterone receptor (Homo sapiens) (P06401 whole entry, looked up): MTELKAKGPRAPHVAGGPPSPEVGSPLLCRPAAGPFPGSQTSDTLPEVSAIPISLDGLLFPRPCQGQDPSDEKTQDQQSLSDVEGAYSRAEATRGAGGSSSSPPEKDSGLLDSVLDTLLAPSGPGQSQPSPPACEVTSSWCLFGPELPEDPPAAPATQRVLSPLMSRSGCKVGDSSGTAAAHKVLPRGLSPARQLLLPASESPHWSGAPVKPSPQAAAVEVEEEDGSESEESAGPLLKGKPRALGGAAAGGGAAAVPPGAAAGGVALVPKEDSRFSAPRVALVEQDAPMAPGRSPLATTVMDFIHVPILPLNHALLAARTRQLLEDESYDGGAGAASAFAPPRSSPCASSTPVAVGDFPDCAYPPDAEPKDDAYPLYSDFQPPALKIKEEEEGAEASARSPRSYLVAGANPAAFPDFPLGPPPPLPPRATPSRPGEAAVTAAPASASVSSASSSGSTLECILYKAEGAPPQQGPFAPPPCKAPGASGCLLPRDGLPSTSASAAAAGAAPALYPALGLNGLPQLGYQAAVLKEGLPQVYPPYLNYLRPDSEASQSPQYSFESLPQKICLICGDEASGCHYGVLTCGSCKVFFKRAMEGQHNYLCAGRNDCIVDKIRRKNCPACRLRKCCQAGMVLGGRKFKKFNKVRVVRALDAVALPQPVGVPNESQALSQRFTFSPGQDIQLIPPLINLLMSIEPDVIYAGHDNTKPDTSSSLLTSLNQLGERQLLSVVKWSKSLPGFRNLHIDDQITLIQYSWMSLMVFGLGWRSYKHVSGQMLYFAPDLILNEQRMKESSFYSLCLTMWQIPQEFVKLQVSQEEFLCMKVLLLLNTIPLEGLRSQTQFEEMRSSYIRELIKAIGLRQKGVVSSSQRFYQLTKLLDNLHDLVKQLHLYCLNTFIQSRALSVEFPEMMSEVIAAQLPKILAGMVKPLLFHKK
Sequence of Nuclear receptor subfamily 1 group I member 2 (Rattus norvegicus) (Q9R1A7 whole entry, looked up): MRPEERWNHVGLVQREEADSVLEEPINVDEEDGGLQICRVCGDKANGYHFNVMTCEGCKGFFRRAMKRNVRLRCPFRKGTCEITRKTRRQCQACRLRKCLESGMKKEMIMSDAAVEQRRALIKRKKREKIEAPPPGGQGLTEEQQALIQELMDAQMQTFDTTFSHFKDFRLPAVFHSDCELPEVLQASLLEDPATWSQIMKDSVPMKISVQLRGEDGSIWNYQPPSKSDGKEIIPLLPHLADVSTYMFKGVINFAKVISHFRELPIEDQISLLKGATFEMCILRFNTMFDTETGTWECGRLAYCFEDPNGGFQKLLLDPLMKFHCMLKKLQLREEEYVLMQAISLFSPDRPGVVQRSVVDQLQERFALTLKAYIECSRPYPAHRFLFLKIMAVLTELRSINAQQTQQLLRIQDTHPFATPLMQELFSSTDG

For `CCCCOC(O)CC` (stereo not given), the outcome in assay [1], in [5], in assay [6] and in [8] was inactive. In addition, the Potency entry in [2], in assay [3], in assay [4], in assay [7], in assay [9] and in [10] was “inactive” in each case. The Potency entry in assay [11], in assay [12] and in assay [13] was “inactive” in each case.

In the case of `CN1CCC(=C2c3ccccc3C=Cc3ccccc32)CC1`, the outcome in assay [1], in assay [5] and in [8] was inactive. Moreover, the Potency result in [2], in assay [14], in assay [3], in [4], in assay [9] and in assay [10] was “inactive” in each case. Moreover, the Potency entry in assay [11] was “inactive”. The Potency in assay [12] was 2.45 µM (active).

For the compound `O=C(c1ccccc1)c1ccc2n1CCC2C(=O)O` (stereo not given), the compound was called inactive in assay [1] and in assay [8]. The Potency result in [2], in [15], in assay [4], in assay [7], in assay [9] and in [10] was “inactive” each time. Besides, the Potency entry in assay [11], in assay [17], in assay [12] and in assay [13] was “inactive” throughout. Further, the max activation in [16] is 4.49%.

For `CCN1CCC[C@H]1CNC(=O)c1c(OC)ccc(Br)c1OC`, the result in [1], in [5] and in assay [8] was inactive. For the same compound, the Potency result in assay [2], in assay [15], in assay [3], in assay [4], in assay [7] and in [18] was “inactive” in each case. Further, the Potency entry in [9], in assay [10], in [11], in [17] and in [13] was “inactive” each time. Further, the max activation in [16] was 7.68%.

Regarding `C#CCOC(=O)[C@@H](C)Oc1ccc(Oc2ncc(Cl)cc2F)cc1`, the compound was classed as inactive in [1], in assay [5] and in assay [6]. Besides, the Potency result in assay [2], in [15], in assay [3], in assay [4], in assay [19] and in assay [18] was “inactive” throughout. Further, the Potency result in [9], in [10] and in assay [11] was “inactive” each time. The Potency in [13] is 17.7 µM (active).

As to `CC(=O)c1ccc2c(c1)[C@H](NC(=O)c1ccc(F)cc1)[C@@H](O)C(C)(C)O2`, the outcome in [1], in [5], in assay [6] and in assay [8] was inactive. Further, the Potency result in [2], in assay [15], in assay [3], in assay [4], in assay [7] and in assay [9] was “inactive” throughout. For the same compound, the Potency entry in assay [11] was “inactive”. In addition, the Potency in [12] is 18.8 µM (active).

On to `CCN(CC)CCNC(C(=O)OCCC(C)C)c1ccccc1` (stereo not given), for which the call in assay [1], in [5], in assay [6] and in assay [8] was inactive. The Potency entry in assay [2], in assay [15], in assay [3], in [4], in assay [19] and in assay [18] was “inactive” each time. The Potency entry in assay [9], in assay [10] and in [13] was “inactive” in each case. Also, the max activation in assay [16] is -0.588%. For the same compound, the Potency in assay [12] was 1.74 µM (active).

Consider `CCOc1ccc2[nH]cc(C(=O)NCc3ccccc3)c(=O)c2n1`, for which the outcome in assay [1], in assay [5] and in assay [6] was inactive. In addition, the Potency entry in [2], in assay [3], in assay [4], in [19], in assay [7] and in assay [9] was “inactive” in each case. Further, the Potency entry in assay [10] and in assay [12] was “inactive” each time. Further, the Potency was 19.3 µM (active) in assay [11] and 79.6 µM (active) in [13].
